# D1 potentiator: enhances dopamine response at the human D1 receptor; 0.036% of 360,000 active; HEK293 TREx D1 cells, calcium flux, dopamine EC20 potentiation; potentiation, % at 10 µM; AID 504651; P21728; in the data active means potentiation above about 30%
# TRHR ag: activates the human TRH receptor; 0.18% of 360,000 active; activation, % at 2 µM; TRHR cells, calcium flux fluo-8, FDSS agonist mode; P34981
# Target sequence (P34981 whole entry, looked up): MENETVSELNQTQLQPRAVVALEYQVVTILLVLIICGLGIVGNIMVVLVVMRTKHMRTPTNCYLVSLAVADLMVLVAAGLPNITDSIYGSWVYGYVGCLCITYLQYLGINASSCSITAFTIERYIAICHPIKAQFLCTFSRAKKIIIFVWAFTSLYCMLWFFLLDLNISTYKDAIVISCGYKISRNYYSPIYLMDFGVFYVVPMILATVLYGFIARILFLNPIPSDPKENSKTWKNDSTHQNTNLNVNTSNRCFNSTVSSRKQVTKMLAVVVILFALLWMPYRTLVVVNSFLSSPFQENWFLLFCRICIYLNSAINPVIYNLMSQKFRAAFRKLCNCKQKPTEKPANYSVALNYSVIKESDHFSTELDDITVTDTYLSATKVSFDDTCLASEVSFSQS
#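 TRHR-expressing cells, plated overnight in medium with 10% serum, were loaded with fluo-8 calcium dye at room temperature. After a 10 s baseline, library compound was pin-added and calcium release was recorded kinetically (ex 480/em 530) as agonist response.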
# D1 antag: blocks dopamine activation of the human D1 receptor; P21728; HEK293 TREx D1 cells, calcium flux, dopamine EC80; hits give low values; activity change, negative = inhibition, % at 10 µM; 3.2% of 360,000 active; AID 504652; in the data active means activity change below about -30%
#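 Using tetracycline-induced force-coupled D1 Hek293 cells and a calcium dye, signals were followed for 180 s after compound, then for 180 s after EC80 dopamine, to detect inhibitors.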
# TRHR PAM: allosterically enhances the human TRH receptor | AID 493056 | enhancement, % at 2 µM | TRHR cells, fluo-8 calcium fluorescence, EC20 TRH enhancement | 0.66% of 360,000 active | P34981; in the data active means enhancement above about 30%
#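 Enhancer read-out: after compound pinning and an initial kinetic agonist-mode read, an EC20 of TRH (10 nM final) was injected and fluo-8 calcium signal (Ex 480/Em 530) followed at 1 s/cycle for 100 cycles in TRHR-expressing cells.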
# D1 ag: agonists of human D1 dopamine receptor | P21728 | HEK293 T-REx D1 cells, calcium flux, agonist mode | activation, % at 2 µM | 1% of 360,000 active | AID 504660
#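 Inducible HEK293 T-REx D1 cells, force-coupled to calcium signalling, were plated at 4000 cells/well with tetracycline and held overnight at 30 C. After no-wash calcium dye loading, compound-evoked calcium rise over 180 s flagged agonists.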
# Numbers stand for hits; n = inactive; x = not tested or not shown; ! = not confirmed by another sample. Shown are actives, neighbours in structure and some others; about 4.7% of the full set was active somewhere. Unless noted, no stated cut-off is given here; in the data, active means activation above about 30%; inactive means the rest.
SMILES,D1 potentiator,TRHR ag,D1 antag,TRHR PAM,D1 ag
CCc1nnc(NS(=O)(=O)c2ccc(NCc3cc(Cl)cc(Cl)c3O)cc2)s1,n,n,n,n,33.3
Cn1nnnc1SCC(=O)NC(=O)Cc1ccccc1,n,n,-44.0,n,n
Cc1ccc(OCC(=O)Nc2ccc(S(=O)(=O)Nc3ncccn3)cc2)c(C(C)(C)C)c1,n,n,-31,n,n
COc1ccc(Cl)cc1NC(=S)NCc1ccccn1,n,n,n,31,n
Cc1ccc(S(=O)(=O)NC(=O)C2CCCCC2)cc1,n,n,-36,n,n
COc1ccccc1Nc1nc(NCCO)c2ccccc2n1,n,n,n,n,n
CCCSc1nnc(NC(=O)c2sc3nc(-c4cccs4)ccc3c2N)s1,n,n,n,n,43.1
CC(C)c1ccc(NC(=O)c2cnc3sc(N4CCOCC4)nn3c2=O)cc1,n,n,n,n,n
CC1CCN(c2nc(-c3ccc(C(C)(C)C)cc3)nc3ccccc23)CC1,n,n,n,n,n
Cc1ccc(Nc2nc(N)nc(CN3CCc4ccccc4C3)n2)cc1,n,n,-37,n,n
Cc1ccc2nc(SCc3nnc(-c4cccs4)o3)[nH]c2c1,n,n,-37,n,n
COc1ccc(CCCc2nnc(SCC(=O)Nc3cccc(C)c3)o2)cc1C,n,n,n,n,n
Cc1cccc(-n2cc(-c3ccccc3)c3c(N4CCC(C)CC4)ncnc32)c1,n,n,n,n,n
CC(=O)Nc1ccc(NC(=O)c2ccc(-c3ccccc3Cl)o2)cc1,n,n,n,33,n
COc1ccc(N2CCN(C(=O)CCC(=O)N3CCOc4ccc(Cl)cc43)CC2)cc1,n,n,n,n,n
Cc1ccc(C)c(-c2nc(Cn3c(=O)cc(-c4ccccc4)c4c(C)nn(C)c43)c(C)o2)c1,n,32,n,n,n
Cc1ccc(NC(=O)Cn2nnc3ccccc3c2=O)cc1C,n,n,-39.7,n,n
Cc1cc(/C=N/NC(N)=S)c(C)n1-c1ccc(Cl)cc1,n,n,-51.8,n,n
COC(=O)c1ccc(NC(=O)C(=O)c2c[nH]c3ccccc23)cc1,n,n,n,n,n
N#C/C(=C(/O)COc1ccccc1)c1nc2ccccc2s1,n,n,-42,n,n
O=[N+]([O-])c1ccc(CN2CCN(Cc3c[nH]c4ccccc34)CC2)cc1,n,n,-71.5,n,n
COc1ccc(S(=O)(=O)Nc2ccc3cn[nH]c3c2)cc1C,n,n,n,39.3,n
Cc1cccc(OCCC(=O)NCC(=O)Nc2c(C)cccc2C)c1,n,n,n,31.1,n
Cc1ccc([C@@H]2C[C@H]3CN(Cc4cccc(Cl)c4)C(=O)[C@]34CCCN24)o1,n,n,n,n,n
N#C/C(=C\c1cccnc1)C(=O)Nc1ccc(Cl)cc1,n,n,-31.0,n,n
SMILES,D1 potentiator,TRHR ag,D1 antag,TRHR PAM,D1 ag
O=C(O)CCCC(=O)N1CCN(c2nc(-c3ccccc3Cl)c3cc(Br)ccc3n2)CC1,n,n,n,n,n
COc1cccc(/C=C2\Sc3ccc(C(=O)NCc4cccnc4)cc3N(C)C2=O)c1,n,n,n,n,n
O=C(CCc1ccccc1)NC(NC(=S)Nc1ccc(Cl)cc1)C(Cl)(Cl)Cl (stereo not given),n,n,-35.6,n,n
Cc1ccc(/C=C2\SC(=S)N(CCCC(=O)Nc3cc(C)on3)C2=O)cc1,n,n,n,n,n
COc1ccc([N+](=O)[O-])cc1NC(=O)CCN1CCN(c2ccccc2OC)CC1,n,n,-46,n,n
CN(Cc1ccccc1)S(=O)(=O)c1ccc2[nH]c(=O)oc2c1,n,n,-38,n,n
Cc1ccc(NC(=O)Cn2nnc3ccccc3c2=O)cc1,n,n,n,n,n
Nc1ccc(N2CCOCC2)c(S(=O)(=O)Nc2cc(Cl)ccc2Cl)c1,n,n,n,n,n
Cc1cc(NC(=O)C2CC(c3ccc(F)cc3)=NO2)n(-c2ccccc2)n1 (stereo not given),x,n,-64,n,n
CC1CCCN(S(=O)(=O)c2ccc(NC(=O)CN3CCN(C)CC3)cc2)C1 (stereo not given),n,n,n,n,n
COc1cccc(CC(=O)OC(C)C(=O)Nc2ncc(Cl)cc2Cl)c1 (stereo not given),n,n,n,n,n
COc1cc(NC(=O)CSCc2ccc(Cl)cc2)c(C(=O)O)cc1OC,n,n,n,n,n
CCN1CCN(c2c(S(=O)(=O)c3ccc(OC)cc3)cnc3cc(OC)c(OC)cc23)CC1,n,n,-40,n,n
COc1c(C)cc(Br)cc1C(=O)NC(=S)NCc1ccco1,n,n,n,n,n
O=C1C=C(NC(=O)Nc2ccc(Cl)c(Cl)c2)CCC1,n,n,-54,n,n
Nc1cccc2c1C(=O)N(C(=O)/C=C/c1cccc(Br)c1)C2=O,n,n,n,n,n
COc1ccc(N2CCN(C3CCN(S(=O)(=O)c4ccc(F)cc4)CC3)CC2)cc1,n,n,n,n,n
CCOc1ccc(NC(=O)Cc2coc3ccc(C)cc23)cc1,n,n,n,n,n
Cc1cc(Cl)ccc1OCCCC(=O)N1CCN(C)CC1,n,n,n,n,n
Oc1ccc(Nc2nc(-c3ccccc3)nc3ccccc23)cc1,n,n,n,n,n
Cc1noc(/C=C/N(C)C)c1S(=O)(=O)N1CCN(c2ccccc2)CC1,n,n,-37,n,n
Nc1cc(=O)nc(SCC(=O)Nc2cccc(Cl)c2)n1CCc1ccccc1,n,n,n,n,n
CN(C)c1ccc(C2C=C(c3ccccc3)Nc3nnnn32)cc1 (stereo not given),n,n,n,n,30.8
CC(C)CN1C2CCCC1CC(NC(=O)c1ccc([N+](=O)[O-])cc1)C2 (stereo not given),n,n,-48.1,n,n
CCOC(=O)c1c(NC(=O)COc2ccccc2F)sc2c1CC(C)(C)NC2(C)C,36,n,n,n,n
SMILES,D1 potentiator,TRHR ag,D1 antag,TRHR PAM,D1 ag
COc1ccccc1N1CCN(c2nc3ccc(C)cc3n3nnnc23)CC1,n,n,-30.1,n,n
CC(C)(Oc1ccc(Cl)cc1)C(=O)OCC(=O)NCCc1ccccc1,n,n,n,n,n
CNC(=S)N1CCN(c2ccccc2OC)CC1,n,n,-46.4,n,n
O=C(NC1CCCCC1)C(c1ccc(Cl)cc1)N1CCC2(CC1)OCCO2 (stereo not given),n,n,n,n,n
CCOc1ccc(-c2cnc(NCc3cccc4ccccc34)n2CCOC)cc1,n,n,-58.2,n,n
O=C(/C=C/c1cccc([N+](=O)[O-])c1)N1CCN(c2ccccc2F)CC1,n,n,-58.4,n,n
Cc1ccc(NC(=O)Cn2c(O)c(N=NC(=O)c3cc([N+](=O)[O-])ccc3O)c3ccccc32)cc1,n,n,-39.6,n,n
COc1ccccc1NC(=S)N1CC(C)OC(C)C1 (stereo not given),n,n,n,n,n
Cc1nc2c(c(=O)c3ccccc3n2C)c(=O)n1-c1ccccc1,n,n,n,n,n

# Screening data: PubChem, National Center for Advancing Translational Sciences (NCATS)
